Experimental findings from PubChem BioAssay (NCI) are described below.

Structures are written as SMILES. The panel holds about 83,000 compounds, 20% with a hit somewhere; the sample as a whole holds those more often.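 Activity criterion: percent growth below 10, measured after cells in 96-well plates were exposed to a single compound concentration for 48 hours.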 A number with no mark means an inactive call. Calls of active or inactive are those of the source.

Holding throughout (test): NCI-60 one-dose screen, 48 h (100 = growth as untreated, 0 = no growth, -100 = all killed)
In one experiment the test system is NCI-H226 lung. As to conditions: 10 µM.
Another experiment concerns NCI-H322M lung. As to conditions: 10 µM unless noted.
A further experiment deals with HOP-62 NSCLC. As to conditions: 10 µM unless noted.
In the next experiment the test system is NCI-H460 lung. As to conditions: 10 µM unless noted.
A further experiment deals with HOP-92 NSCLC. As to conditions: 10 µM unless noted.
The next experiment concerns NCI-H522 lung. As to conditions: 10 µM.
A further experiment relates to A549/ATCC NSCLC. As to conditions: 10 µM unless noted.
In a further experiment the test system is 786-0 renal. As to conditions: 10 µM unless noted.
The next experiment deals with COLO 205 colon. As to conditions: 10 µM unless noted.

Regarding `FCOC(C(F)(F)F)C(F)(F)F`, the growth in the experiment on NCI-H226 lung is 106%; in the experiment on NCI-H322M lung it was 97.5%; in the experiment with HOP-62 NSCLC, 114%; in the experiment with NCI-H460 lung, 111%; with HOP-92 NSCLC, 120%; in the experiment with NCI-H522 lung it was 96.6%. Moreover, the growth in the experiment on A549/ATCC NSCLC is 99.1%; in the experiment with 786-0 renal, 97.7%; in the experiment on COLO 205 colon, 117%.

Turning to `Cc1nc2cc(Nc3nc(NCCN)nc(Nc4ccc(F)cc4)n3)ccc2n1Cc1ccccc1`, the growth is 95.4% with NCI-H226 lung; 99.7% with NCI-H322M lung; 79.1% in the experiment with HOP-62 NSCLC; 82.6% with NCI-H460 lung; 48.5% in the experiment on HOP-92 NSCLC; 85.9% in the experiment on NCI-H522 lung. Besides, the figures for the growth with A549/ATCC NSCLC, with 786-0 renal and in the experiment on COLO 205 colon were 83.9%, 82.4% and 82%, respectively.

On to `Cc1nc2cc(Nc3nc(NCCO)nc(Nc4ccc(F)cc4)n3)ccc2n1Cc1ccccc1`, for which the growth is 91.6% in the experiment on NCI-H226 lung; 98.9% in the experiment with NCI-H322M lung; 94% in the experiment on HOP-62 NSCLC; 83.5% with NCI-H460 lung; 49.9% with HOP-92 NSCLC; 85.6% in the experiment on NCI-H522 lung. Further, the values for the growth in the experiment with A549/ATCC NSCLC, with 786-0 renal and with COLO 205 colon were 74.1%, 94.7% and 94.5%, respectively.

In the case of `Cn1cc(C(=O)NCCC(=N)N)cc1NC(=O)CN=C(N)N`, the growth with NCI-H226 lung is 90.7%; in the experiment with NCI-H322M lung, 106%; with HOP-62 NSCLC, 85.9%; in the experiment on NCI-H460 lung, 107%; with HOP-92 NSCLC it was 89.5%; in the experiment on NCI-H522 lung it was 87.5%. In addition, the growth was 99.2% with A549/ATCC NSCLC, 85.4% with 786-0 renal and 103% with COLO 205 colon.

Take `CC(C)N1CCN(c2ccc(OC[C@H]3CO[C@](Cn4cncn4)(c4ccc(Cl)cc4Cl)O3)cc2)CC1`: the growth was 93.6% with NCI-H226 lung; 106% with NCI-H322M lung; 81% in the experiment with HOP-62 NSCLC; 103% with NCI-H460 lung; 71.2% with HOP-92 NSCLC; 78% with NCI-H522 lung. Also, the growth in the experiment on A549/ATCC NSCLC was 89.6%; in the experiment with 786-0 renal it was 99.2%; with COLO 205 colon, 62.9%.

Consider `CC1=C(C/C=C(\C)CCC[C@H](C)CCC[C@H](C)CCCC(C)C)C(=O)c2ccccc2C1=O`, for which the growth is 110% in the experiment on NCI-H226 lung; 103% in the experiment on NCI-H322M lung; 115% in the experiment with HOP-62 NSCLC; 114% in the experiment with NCI-H460 lung; 111% in the experiment on HOP-92 NSCLC; 107% with NCI-H522 lung. Besides, the growth with A549/ATCC NSCLC was 103%; in the experiment on 786-0 renal, 103%; in the experiment on COLO 205 colon, 110%.

On to `OC[C@@H](O)[C@@H](O)CO`, for which the growth in the experiment on NCI-H226 lung was 98.6%; in the experiment on NCI-H322M lung, 105%; in the experiment on HOP-62 NSCLC it was 126%; in the experiment with NCI-H460 lung it was 107%; with HOP-92 NSCLC it was 101%; in the experiment on NCI-H522 lung it was 96.6%. The growth in the experiment on A549/ATCC NSCLC was 104%; with 786-0 renal, 104%; with COLO 205 colon, 111%.

`COc1cc(C2=NN(c3ccc(S(N)(=O)=O)cc3)C(c3ccc(Cl)cc3)C2)cc(OC)c1OC` (centres undefined): the growth is 55.6% in the experiment on NCI-H226 lung; 66.9% with NCI-H322M lung; 60.6% in the experiment with HOP-62 NSCLC; 25.8% with NCI-H460 lung; 23.3% with HOP-92 NSCLC; 44.9% with NCI-H522 lung. Also, the growth was 26.2% with A549/ATCC NSCLC, 66.5% in the experiment on 786-0 renal and 48.5% with COLO 205 colon.

On to `O=C1c2cc(S(=O)(=O)O)ccc2C(=O)c2c1cccc2[N+](=O)[O-]`, for which the growth in the experiment on NCI-H226 lung is 111%; in the experiment with NCI-H322M lung it was 111%; in the experiment with HOP-62 NSCLC it was 117%; in the experiment on NCI-H460 lung it was 115%; in the experiment on HOP-92 NSCLC it was 110%; in the experiment on NCI-H522 lung it was 96.6%. The growth in the experiment on A549/ATCC NSCLC is 98.6%; in the experiment with 786-0 renal, 101%; in the experiment on COLO 205 colon, 108%.

As for `Cc1nc2cc(Nc3nc(Nc4ccc(F)cc4)nc(-c4ccc(Cl)cc4)n3)ccc2n1Cc1ccccc1`, the growth in the experiment on NCI-H226 lung is 86.5%; with NCI-H322M lung it was 94%; in the experiment with HOP-62 NSCLC, 80.6%; with NCI-H460 lung it was 71.1%; with HOP-92 NSCLC, 35.1%; in the experiment with NCI-H522 lung it was 82.8%. Further, the growth in the experiment with A549/ATCC NSCLC was 57.4%; in the experiment with 786-0 renal it was 91%; in the experiment with COLO 205 colon, 61.8%.

In the case of `COc1ccc(-c2nc3sc(C)cn3c2/C=C/C(=O)c2cc(OC)c(OC)c(OC)c2)cc1`, the growth was 76.9% with NCI-H226 lung; 76.1% in the experiment with NCI-H322M lung; 90.1% in the experiment with HOP-62 NSCLC; 50.5% with NCI-H460 lung; 46.2% in the experiment on HOP-92 NSCLC; 37.8% in the experiment on NCI-H522 lung. For the same molecule, the figures for the growth in the experiment on A549/ATCC NSCLC, in the experiment with 786-0 renal and in the experiment on COLO 205 colon were 57.1%, 48.2% and 67.9%, respectively.

Take `COc1ccc(-c2nc(Nc3ccc(F)cc3)nc(Nc3ccc4c(c3)nc(C)n4Cc3ccccc3)n2)cc1`: the growth was 66.6% in the experiment on NCI-H226 lung; 82.4% in the experiment on NCI-H322M lung; 53.3% in the experiment with HOP-62 NSCLC; 30.3% with NCI-H460 lung; 39.7% in the experiment on HOP-92 NSCLC; 55.4% in the experiment with NCI-H522 lung. The growth with A549/ATCC NSCLC is 32%; in the experiment on 786-0 renal, 46.7%; in the experiment on COLO 205 colon, 28.2%.

On to `O=C(C[Si](CC(=O)c1cccc(C(F)(F)F)c1)CC(=O)c1cccc(C(F)(F)F)c1)c1cccc(C(F)(F)F)c1`, for which the growth in the experiment with NCI-H226 lung was 82.9%; in the experiment with NCI-H322M lung, 74.5%; in the experiment on HOP-62 NSCLC, 95.6%; in the experiment with NCI-H460 lung it was 8.35% (active); in the experiment on HOP-92 NSCLC, -27.9% (active); with NCI-H522 lung it was 68.7%. In addition, the values for the growth in the experiment on A549/ATCC NSCLC, in the experiment on 786-0 renal and with COLO 205 colon were 49%, 75.8% and 98.4%, respectively.

For `CN1CCc2cccc3c2C1Cc1ccc(O)c(O)c1-3` (centres undefined), the growth with NCI-H226 lung is 80.8%; in the experiment on NCI-H322M lung, 109%; with HOP-62 NSCLC it was 87.8%; in the experiment on NCI-H460 lung, 111%; in the experiment with HOP-92 NSCLC, 106%; in the experiment on NCI-H522 lung it was 39.5%. Further, the growth with A549/ATCC NSCLC was 95.6%; in the experiment on 786-0 renal, 86.2%; in the experiment on COLO 205 colon, 90.5%.

For the molecule `COC(=O)c1ccc(C(=O)Nc2ccccc2N)cc1`, the growth in the experiment with NCI-H226 lung was 73.9%; in the experiment on NCI-H322M lung it was 66.5%; with HOP-62 NSCLC, 95%; with NCI-H460 lung, 63.3%; in the experiment with NCI-H522 lung it was 75.1%; in the experiment with A549/ATCC NSCLC, 94.7%. In addition, the growth in the experiment with 786-0 renal is 80.8%; in the experiment on COLO 205 colon it was 106%.
